Screens deposited in PubChem by National Center for Advancing Translational Sciences (NCATS).
Integrin act MD: activators of alpha7 integrin expression for muscular dystrophy | alpha7betagal myoblasts, beta-gal FDG fluorescence, 48 h | Potency, µM (highest dose often 38.3 µM), inactives show at the top dose activation, actives largely listed as activators | 0.064% of 350,000 active | AID 624291;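 further: 100% = response of the positive control SU9516; nearly all actives have a fitted effect of over 60% in size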
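Alpha7betagal+/- myoblasts (passage 13) were plated 16-24 hr, then exposed to compounds (1:260 dilution of DMSO stock) for 48 hours at 37C. After MPER lysis, β-galactosidase reporter activity was read as FDG fluorescence (ex 480/em 540) after 30 minutes.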
AT treatment: potential ataxia-telangiectasia treatments restoring KAP-1 phosphorylation; F2112 A-T fibroblasts, KAP-1 phosphorylation AlphaLISA; neocarzinostatin DNA damage 30 min before lysis; Potency, µM (doses to about 57.5 µM), for inactives: at the top dose activation, usual class: activators; 0.19% of 320,000 active; further: % of control where 0% means no effect; nearly all actives have a fitted effect of over 45% in size
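hTERT-immortalized A-T patient fibroblasts (F2112), 500 cells/well in OPTI-MEM, 1% FBS, got compounds for 60 min, then NCS for 30 min at 37C. Lysates were then assayed for phospho-KAP-1 by AlphaLISA (anti-pKAP1 donor, anti-KAP1 acceptor beads), 6 hr at 25C.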
ASM inhibitor: human S-ASM enzyme inhibition | P17405 | Potency, µM (series often up to 57.5 µM), without a hit: at the highest dose activity change, negative = inhibition, hits mostly inhibitors | 0.006% of 340,000 active | placental ASM, HMU-PC fluorogenic substrate, 60 min
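HMU-PC0 cleavage (9 uM final) by human placental ASM, 60 min at 37 °C following 10 min compound exposure at RT; stopped at pH 10, fluorescence Ex 386/Em 447 nm.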
PTAP TSG101 blk: blocks PTAP/TSG101 interaction to inhibit HIV-1 budding. Q99816. Fluorescence polarization, FITC-PTAP peptide / Tsg101 binding. Potency, µM (top dose mostly 115 µM), for inactives: top-dose activity change, negative = inhibition, hits mostly inhibitors. 340,000 tested, under 10 active. AID 493005; active means well fitted inhibition curve with a large enough effect in the main read-out, with a control signal flat, not every such curve was filed as active; inconclusive means small, poorly fitted or top-dose-only effect, or effect the other way, or a change in a side signal; inactive means no such curve, though single readings can be large or run the other way; further: % of control where 0% means no effect
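FP read-out: FITC-PTAP peptide, 50 nM final, binding Tsg101 binding domain, 10 uM final; 20 min, r.t.; 10 mM HEPES pH 7.5, 0.15 M NaCl, 0.01% Tween 20, 3 mM EDTA, 0.1 mM TCEP.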
GALK inhibitor: galactokinase (human) inhibition. Purified GALK, Kinase-Glo residual ATP luminescence. Potency, µM (top dose mostly 57.5 µM), inactives show at the top dose activity change, negative = inhibition, hits mostly inhibitors. 0.007% of 270,000 active; further: on the % scale 0 is the no-effect control and ±100 the full control effect
Target sequence (P51570 whole entry, looked up): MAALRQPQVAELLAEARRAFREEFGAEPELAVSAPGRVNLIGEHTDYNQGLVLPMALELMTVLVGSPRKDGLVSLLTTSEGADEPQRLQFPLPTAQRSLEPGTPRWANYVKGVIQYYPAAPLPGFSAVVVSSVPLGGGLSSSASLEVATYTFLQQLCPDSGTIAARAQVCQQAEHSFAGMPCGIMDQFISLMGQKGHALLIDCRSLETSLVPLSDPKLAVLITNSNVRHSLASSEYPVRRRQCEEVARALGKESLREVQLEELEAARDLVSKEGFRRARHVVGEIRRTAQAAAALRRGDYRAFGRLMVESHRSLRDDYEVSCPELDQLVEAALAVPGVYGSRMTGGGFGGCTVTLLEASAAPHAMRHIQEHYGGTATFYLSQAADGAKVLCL
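GALK at 5 nM final was combined with compound, 35 uM ATP and 100 uM galactose in HEPES pH8.0 with MgCl2 and DTT. The reaction ran one hour at room temperature before luminescent ATP detection.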
Mito fusion yeast: mitochondrial division inhibition or fusion activation; S. cerevisiae fusion-defective mutant growth rescue, CellTiterGlo 48 h; Potency, µM (top dose mostly 46.1 µM), without a hit: at the highest dose growth rescue (activation), actives largely listed as activators; 0.23% of 320,000 active; AID 485298; further: % of control where 0% means no effect; nearly all actives have a fitted effect of over 45% in size
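Compounds are tested for their ability to restore growth of mitochondrial fusion-defective yeast strains at non-permissive 37C in YPEG medium over 48 hours. Viability is quantified by luciferase luminescence.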
* marks the source's active call; other numbers are inactive results; [ ] = remark or other dose. The list is not random: actives were taken first. Their share in the collection is about 0.46%. Unless noted, the call rests on the fitted dose curve; in most records, active means well fitted curve in the direction sought with a large enough effect; inconclusive means small, poorly fitted or top-dose-only effect, or another doubt; inactive means no such curve, though single readings can be large; an effect the other way counts as inactive or inconclusive. Potency means the concentration at half of the fitted maximal effect.

`Cc1oc2c(c(C)cc3oc(=O)c(CC(=O)NCC(=O)NCC(=O)O)c(C)c32)c1C` gave AT treatment 5.6µM* and Mito fusion yeast -12%.
Screening CC1=C(C(=O)O)N2C(=O)[C@@H](NC(=O)C(N)C3=CCC=CC3)[C@H]2SC1 (stereo partly drawn) returned Mito fusion yeast 29%.
For Fc1ccccc1OCC1CCCN(Cc2nc(CC3CC3)no2)C1 (stereo not drawn) the results were Integrin act MD 13%, AT treatment 5%, ASM inhibitor 2%, PTAP TSG101 blk 2%, GALK inhibitor 0% and Mito fusion yeast 6%.
For [N-]=[N+]=Nc1ccc(C(=O)CSC[C@H](NC(=O)CC[C@H](N)C(=O)O)C(=O)NCC(=O)O)cc1 the results were Mito fusion yeast 1%.
Screening Cc1ccc(NC(=O)COc2ccccc2C=O)cc1Cl returned Integrin act MD -15%, AT treatment 4%, ASM inhibitor 8%, PTAP TSG101 blk 1%, GALK inhibitor 0% and Mito fusion yeast -2%.
CC(=O)Nc1ccc(NS(=O)(=O)c2ccc(Cl)s2)cc1 was read as Integrin act MD 10%, AT treatment -1%, ASM inhibitor 3%, PTAP TSG101 blk 5%, GALK inhibitor 7% and Mito fusion yeast 1%.
Screening CN(C)S(=O)(=O)Nc1cc(F)cc(F)c1 returned Integrin act MD 13%, AT treatment 1%, ASM inhibitor 7%, PTAP TSG101 blk -1%, GALK inhibitor 0% and Mito fusion yeast -4%.
Screening Cc1onc(-c2ccccc2)c1C(O)c1ccc(F)cc1 (stereo not drawn) returned Integrin act MD -5%, AT treatment 32µM*, ASM inhibitor -1%, PTAP TSG101 blk -3% and Mito fusion yeast 33%.
Screening COc1cc(/C=C2/SC(=S)N(Cc3ccccc3)C2=O)ccc1O returned Integrin act MD -57%, AT treatment 10%, ASM inhibitor -5%, PTAP TSG101 blk -5%, GALK inhibitor 9% and Mito fusion yeast -27%.
Screening Cc1nnc(NC(=O)CSc2nnc(CCNC(=O)c3ccccc3F)n2C)s1 returned Integrin act MD 11µM*, AT treatment 0%, ASM inhibitor 3%, PTAP TSG101 blk -3%, GALK inhibitor 3% and Mito fusion yeast 1%.
O=C(N/N=C/c1cc([N+](=O)[O-])ccc1O)Nc1ccccc1 was read as Integrin act MD -10%, AT treatment 0%, ASM inhibitor -11%, PTAP TSG101 blk 1%, GALK inhibitor -1% and Mito fusion yeast -6%.
`O=S(=O)(NC[C@@H]1CCC[C@H](CNS(=O)(=O)c2c(F)cccc2F)C1)c1ccc2c(c1)OCCO2` gave AT treatment 5% and Mito fusion yeast 6%.
CCN1CCCC1CNS(=O)(=O)c1ccc(Br)cc1 (stereo not drawn) was read as Integrin act MD -15%, AT treatment 2.8µM*, ASM inhibitor 7%, PTAP TSG101 blk -2%, GALK inhibitor -2% and Mito fusion yeast 18%.
Screening COc1ccccc1P(=O)(c1ccccc1)c1ccc([N+](=O)[O-])cc1 (stereo not drawn) returned Integrin act MD 17%, AT treatment -2%, ASM inhibitor 5%, PTAP TSG101 blk -7%, GALK inhibitor -3% and Mito fusion yeast 16%.
CCCCCCCCC(=O)c1c(OC)oc(C=O)cc1=O was read as Integrin act MD -14%.
COc1ccc(N2CCN(CCC3Oc4cc([N+](=O)[O-])ccc4NC3=O)CC2)cc1 (stereo not drawn) was read as Integrin act MD 8.9µM*, AT treatment -5%, ASM inhibitor inconclusive, PTAP TSG101 blk 2%, GALK inhibitor 4% and Mito fusion yeast -1%.
`Cn1c(=N)n(CC(=O)c2ccc(Cl)c(Cl)c2)c2ccccc21` gave Integrin act MD 0%, AT treatment 28µM*, ASM inhibitor -15%, PTAP TSG101 blk -3%, GALK inhibitor 3% and Mito fusion yeast 9%.
For CCOc1ccc(NS(=O)(=O)c2cc3c4c(c2)C(C)C(=O)N4CCC3)cc1 (stereo not drawn) the results were Integrin act MD -22%, AT treatment 0%, ASM inhibitor -1%, PTAP TSG101 blk -9%, GALK inhibitor 1% and Mito fusion yeast 3%.
For CC(=O)C1CCC2C3CCC4=CC(=O)C=CC4(C)C3C(=O)CC12C (stereo not drawn) the results were Integrin act MD 14%, ASM inhibitor 4% and PTAP TSG101 blk -1%.
`Cc1onc(-c2ccccc2Cl)c1C(O)c1ccc(F)cc1` (stereo not drawn) gave Integrin act MD 8%, AT treatment inconclusive, ASM inhibitor -4%, PTAP TSG101 blk -4%, GALK inhibitor -3% and Mito fusion yeast 7%.
`Cc1ccccc1C(=O)Nc1scc(-c2ccc(Br)cc2)c1C(=O)O` gave Integrin act MD 2.8µM*, ASM inhibitor -1% and PTAP TSG101 blk 0%.
`Cc1ccc(Nc2ccc(C(N)=O)cc2[N+](=O)[O-])cc1C` gave Integrin act MD -27%, AT treatment 25µM*, ASM inhibitor inconclusive, PTAP TSG101 blk -2% and Mito fusion yeast inconclusive.
Screening NC(N)=NC(N)=Nc1ccc2ccccc2c1 returned Integrin act MD -56%, AT treatment -1%, ASM inhibitor 4%, PTAP TSG101 blk 0%, GALK inhibitor -2% and Mito fusion yeast 32µM*.
For O=C(OCC(=O)N(Cc1ccccc1)Cc1ccccc1)c1ccccc1NCCO the results were Integrin act MD 25%, AT treatment 22µM*, ASM inhibitor inactive, PTAP TSG101 blk 0% and Mito fusion yeast inconclusive.
Screening O=c1cc2c(nn1Cc1ccccc1)-c1ccccc1CC2 returned Integrin act MD -2%, AT treatment 15%, ASM inhibitor 1%, PTAP TSG101 blk -2%, GALK inhibitor 0% and Mito fusion yeast 2%.
Screening Cc1ccc(Nc2nc(N)c([N+](=O)[O-])c(N3CCC(C)CC3)n2)cc1C returned Integrin act MD -14%, AT treatment 32µM*, ASM inhibitor -18%, PTAP TSG101 blk -1%, GALK inhibitor -1% and Mito fusion yeast -27%.
For O=C(CCc1nnc2n(Cc3ccc(F)cc3)c(=O)c3ccccc3n12)N1CCN(c2ccccn2)CC1 the results were Integrin act MD inconclusive, AT treatment -1%, ASM inhibitor -1%, PTAP TSG101 blk -1%, GALK inhibitor 7% and Mito fusion yeast 13µM*.
